Test results as given in PubChem BioAssay (NCI).
Compounds without any hit were thinned out: in the full panel of roughly 79,000, 15% have a hit. Rule as the data show it: active = growth inhibition above about 70%; inactive = the rest.

Experiments:
[1] = NCI Yeast Anticancer Drug Screen. Data for the rad50 strain (AID 155);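 also: 0% = growth of vehicle-only cultures of the same strain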; details: S. cerevisiae rad50 strain growth inhibition; at 50.0 µM; hits give high values
Outline: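 Readout: growth inhibition relative to vehicle-treated cultures. Compound exposure was carried out in a genetically defined yeast strain deficient in DNA damage repair.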

[2] = NCI Yeast Anticancer Drug Screen. Data for the mec2-1 strain (AID 157); details: S. cerevisiae mec2-1 strain, at 50.0 µM, hits give high values
Outline: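 Strain: mec2-1 (DNA repair/cell cycle alteration). Compound exposure, then growth measured; inhibition expressed relative to vehicle.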

[3] = NCI Yeast Anticancer Drug Screen. Data for the sgs1 mgt1 strain (AID 161);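 also: 0% = growth of cultures given vehicle only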; details: S. cerevisiae sgs1 mgt1 strain, at 50.0 µM, hits give high values
Outline: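 Read-out: growth inhibition vs vehicle controls. Cells: mutant yeast strain deficient in DNA damage repair.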

[4] = NCI Yeast Anticancer Drug Screen. Data for the cln2 rad14 strain (AID 165);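 also: 0% = growth equal to vehicle treated cultures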; details: S. cerevisiae cln2 rad14 strain, at 50.0 µM, hits give high values
Outline: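 Compounds are applied to the cln2 rad14 yeast strain, and growth is then compared with that of vehicle-treated cultures to give inhibition.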

[5] = NCI Yeast Anticancer Drug Screen. Data for the bub3 strain (AID 167); details: S. cerevisiae bub3 mutant strain, at 50.0 µM, hits give high values
Outline: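 Readout: yeast growth inhibition, expressed relative to vehicle-only wells. The test organism is a mutant strain from a panel with lesions in DNA repair or checkpoint genes.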

[6] = NCI Yeast Anticancer Drug Screen. Data for the mlh1 rad18 strain (AID 175); details: S. cerevisiae mlh1 rad18 strain growth inhibition; at 50.0 µM; hits give high values
Outline: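 Read-out is yeast growth inhibition, calculated against vehicle-only controls. The compound was applied to a strain engineered with DNA damage repair alterations.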

Measured: growth inhibition

CCN1N=Nc2ccccc2NC1=O
inactive: [1] 18.1% | [2] 9.85% | [3] 8.45% | [4] 4.5% | [5] -13.1% | [6] -25.3%

COc1ccc(C)cc1NC(=S)NC(=O)c1ccc(Cl)cc1Cl
inactive: [1] 1.7% | [2] 13.7% | [3] 8.15% | [4] -12.6% | [5] 4.7% | [6] 0.75%

CCOC(=O)COc1ccc(C)c2c1C(=O)CC2
inactive: [1] -11.2% | [2] -12.9% | [3] -13.2% | [4] -25.9% | [5] -19.1% | [6] -9.9%

O=C(O)c1cccc(C(=O)O)c1C(=O)O.[NH-]C1CCCCC1[NH-].[Pt+2]
inactive: [1] -17.8% | [2] 0.1% | [3] -15.5% | [4] 22.1% | [5] 7.8% | [6] -34.3%

O=C1CSC=C(c2ccccc2)O1
inactive: [1] 4.45% | [2] 4.4% | [3] -4.7% | [4] -40.8% | [5] -0.5% | [6] -19.4%

O=C(NCCCl)NCC1CCCCO1 (stereo not drawn)
inactive: [1] -2.8% | [2] 7% | [3] 0.2% | [4] -76.3% | [5] -3.9% | [6] -12%

Cc1sc2nc3n(c(=O)c2c1C)N=CN(c1ccc(F)cc1)C3
inactive: [1] 0.85% | [2] -0.45% | [3] 8.85% | [4] -17.1% | [5] -7.5% | [6] -32.6%

CNC(=O)NC1CCC(C)CC1 (stereo not drawn)
inactive: [1] 2% | [2] 2.6% | [3] 1.5% | [4] -14.3% | [5] -6.25% | [6] 7.85%

COc1cc2ccnc(C#N)c2cc1OCc1ccccc1
inactive: [1] -60.1% | [2] -12.3% | [3] -10.7% | [4] -6.15% | [5] -14.2% | [6] -31.3%

CC1CC(=O)Nc2ncccc2N1 (stereo not drawn)
inactive: [1] 5.75% | [2] -4.2% | [3] 4.2% | [4] -28.6% | [5] 8.05% | [6] -9.45%

CCCOc1cc(C)c(C(=O)OC(C)CN2CCCC2)c(C)c1 (stereo not drawn)
inactive: [1] 3.5% | [2] -22.4% | [3] 15.8% | [4] -43.7% | [5] -2.1% | [6] -20.4%

Cc1ccccc1-n1c(C)nc2cc(NC(N)=S)ccc2c1=O
inactive: [1] -19.1% | [2] -3.05% | [3] 0% | [4] -24.5% | [5] -5.9% | [6] -17.7%

Cc1c[n+]2c(C)cccc2n1C
inactive: [1] 10.9% | [2] 27.9% | [3] 27.1% | [4] -26.2% | [5] -8.05% | [6] 3.65%

CCCC1CN2CCc3cc(OC)c(OC)cc3C2CC1=O (stereo not drawn)
inactive: [1] 4.6% | [2] 23.6% | [3] 41.1% | [4] 12.4% | [5] 41.1% | [6] 39.8%

N[C@@H](CSSc1ccccc1C(=O)O)C(=O)O
inactive: [1] -32.9% | [2] -7.25% | [3] -14.4% | [4] 1.85% | [5] 0.8% | [6] -10.3%

Cc1c(Cl)cccc1NC(=O)OC/C=C/c1ccccc1
inactive: [1] 3.2% | [2] 33.2% | [3] 14.8% | [4] -9.35% | [5] 5.6% | [6] -10.9%

CCCCNc1ccc(S(=O)(=O)c2ccc(NCCCC)c([N+](=O)[O-])c2)cc1[N+](=O)[O-]
inactive: [1] 19.6% | [2] 6.6% | [3] 15.2% | [4] -1.4% | [5] 2.35% | [6] -9.8%

Cc1cc2oc3c(c2c(=O)[nH]1)C(=O)c1ccccc1C3=O
inactive: [1] -6.55% | [2] -1.3% | [3] -8% | [4] -17.4% | [5] -21.8% | [6] -5.85%

O=C1OCc2cccc3c2-c2c1cccc2C(=O)OC3
inactive: [1] -3% | [2] -5.7% | [3] -4.8% | [4] 16.2% | [5] -12.5% | [6] 6.7%

O=C1C=C(Nc2ccc(S(=O)(=O)Nc3ncccn3)cc2)c2ccccc2C1=O
inactive: [1] 27.4% | [2] 41.5% | [3] 50.1% | [4] 30.8% | [5] 18.9% | [6] 44.6%

CC(C)CCC[C@@H](C)[C@H]1CC[C@@]2(C)[C@@H]3CC[C@@H]4C(=O)CC[C@]4(C)[C@H]3CC[C@]12C
inactive: [1] 31.3% | [2] 1.5% | [3] 41.5% | [4] 26.8% | [5] 1.6% | [6] 42.1%

OC1CC2C=CC1CC2 (stereo not drawn)
inactive: [1] 14.9% | [2] 10.3% | [3] 2.4% | [4] 13.2% | [5] 25.1% | [6] 14.4%

CN1c2ccccc2N(C(=O)c2ccc([N+](=O)[O-])cc2)C(CC(=O)O)c2cccn21 (stereo not drawn)
inactive: [1] 2.6% | [2] -30.9% | [3] -15.8% | [4] 4.6% | [5] -16.3% | [6] 3%

CC(C)N(C(=O)c1ncccc1C(=O)c1ccccn1)C(C)C
inactive: [1] -11.4% | [2] -5.65% | [3] -4.75% | [4] -5.2% | [5] -5.85% | [6] -5.05%

CCOC(=O)c1ccc(C(=O)OCC)n1-c1cc2cc(c1)CSCc1cc(cc(-n3c(C(=O)OCC)ccc3C(=O)OCC)c1)CSC2
inactive: [1] -26.2% | [2] -30.1% | [3] -20.9% | [4] 16.6% | [5] -13.8% | [6] -5.15%

CC(C)CCCC(C)C1CCC2C3CCC4=C/C(=N/O)CCC4(C)C3CCC12C (stereo not drawn)
inactive: [1] 40.2% | [2] 12.2% | [3] 40.8% | [4] 34.5% | [5] 25.2% | [6] 32.6%

O=C(CN1C(=O)CC(NC(=O)OCc2ccccc2)C1=O)NCC(=O)Oc1ccc([N+](=O)[O-])cc1 (stereo not drawn)
inactive: [1] 31.6% | [2] 20.9% | [3] 26.9% | [4] 7.7% | [5] 4% | [6] 22.1%

CCOC(=O)C(Cc1ccccc1Cl)(Cc1ccccc1Cl)c1ccccc1
inactive: [1] 7.15% | [2] -17.1% | [3] -10.5% | [4] -79.5% | [5] -4.95% | [6] 1.3%

N#Cc1cc(N2CCCCC2)ccc1[N+](=O)[O-]
inactive: [1] 2.6% | [2] -8.35% | [3] -6.2% | [4] -18.1% | [5] -4.5% | [6] -0.4%

CCCCNc1ccccc1
inactive: [1] 30.4% | [2] 6.3% | [3] 28.8% | [4] -21% | [5] -6.25% | [6] 42.5%

COc1ccc2c(c1)OC[C@@H]1c3cc(NS(=O)(=O)c4ccccc4)cc(OC)c3O[C@H]21
inactive: [1] 10.9% | [2] 32.5% | [3] 47.8% | [4] 30.3% | [5] 58.8% | [6] 52.6%

O=NNc1nc2ncccc2cc1-c1ccccc1Cl
inactive: [1] -7.8% | [2] -6.05% | [3] -5.9% | [4] 9.75% | [5] -22.2% | [6] -8.2%

CCCCC1(C(NC(=O)c2ccccc2Cl)c2ccncc2)C(=O)N(c2ccccc2)N(c2ccccc2)C1=O (stereo not drawn)
inactive: [1] 33.8% | [2] 15.8% | [3] 9.15% | [4] 6.35% | [5] 33.5% | [6] 41.5%

Cc1cccc(-c2c3ccccc3cc3ccccc23)c1
inactive: [1] 6.35% | [2] 14.2% | [3] 7.55% | [4] -3.1% | [5] 2.35% | [6] 11.6%

O=C(NC(=O)c1c(F)cccc1F)Nc1nc2c(Cl)cccc2s1
inactive: [1] 21.4% | [2] 14.7% | [3] 10.1% | [4] -4.9% | [5] -6.55% | [6] 17.6%

CC(=O)n1nnc(CC#N)c1-c1ccccc1
inactive: [1] 20.4% | [2] 7.5% | [3] 2.65% | [4] 5.1% | [5] -23.2% | [6] -15.3%

CCOC(=O)c1ccc(-n2nc(C)cc(Cl)c2=O)cc1
inactive: [1] 1.3% | [2] -11.2% | [3] 10.8% | [4] -43% | [5] 20.4% | [6] -4.8%

NNC(=O)CCSCCC(=O)NN
inactive: [1] 7.85% | [2] -17.2% | [3] 3.4% | [4] -28.9% | [5] -5.95% | [6] -0.75%
